Laboratory results reported in PubChem BioAssay.
Values without a mark were called inactive. Activity calls are given as the source filed them.

Assay: plasmodial surface anion channel blockers, osmotic lysis – cell-based, P. falciparum Indochina, OD700, 2 h, primary screen (AID 1155);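 also: lysis reports solute entry through the parasite surface anion channel PSAC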
Details: P. falciparum Indochina infected erythrocytes, higher = more signal, called active from +8 up or from −8 down

SMILES | z-score
COc1cc(CO)cc(I)c1O[C@H]1C=C(C(=O)NCCO)C[C@@H](N(CC2CCCCC2)C(=O)c2cc3ccccc3oc2=O)[C@@H]1O | 0.718
C=C(CCCC)/C(=C/C[C@@H](OC(=O)c1ccncc1)c1cccc(OCCO)c1)c1cc(C(=O)OC)ccc1OC | 3.89
C=CCC(OC(C)=O)[C@@H]1[C@@H](N(Cc2ccc(-c3ccccc3)cc2)C(=O)c2ccc(-c3ccccc3)cc2)c2cc(OCCCO)ccc2N1C(=O)Cc1ccc(OC)cc1 (some centres undefined) | -0.402
CC(=O)NCCCC[C@@H]1NC(=O)[C@H]2C[C@@H](C(=O)NCCCCCCN(C)C)[C@@H](c3ccc(O)cc3)N2C1=O | 0.461
Cc1ccc(S[C@]2(C(=O)NC(C)C)CC(=O)N(C3Cc4ccccc4C3)[C@@H]2c2ccc(CO)cc2)cc1 | -0.862
Cc1ccc(N2C(=O)c3ccccc3[C@](C)(C(=O)NCC(C)C)[C@@H]2c2ccc(CO)cc2)nc1 | 0.707
[N-]=[N+]=NCc1ccccc1C[C@]1(C(=O)N2CCCCC2)N=C(c2ccc(OCCCO)cc2)O[C@H]1c1ccccc1CN=[N+]=[N-] | 3.02
C=C(CCCC)/C(=C/C[C@H](OC(=O)c1ccncc1)c1cccc(OCCO)c1)c1cc(C(=O)OC)ccc1OC | 3.75
O=C(CS)NCCCCCCNC(=O)[C@@H]1C[C@@H]2C(=O)N[C@@H](Cc3ccccc3)C(=O)N2[C@@H]1c1ccc(O)cc1 | 1.52
C=C(CCCC)C(=O)CC[C@@H](OC(=O)c1cccnc1)c1cccc(OCCO)c1 | 13.1 (active)
COc1ccc([C@H]2C[C@H]3C(Br)=C[C@]2(OC)C(=O)[C@]32CO2)cc1 | 0.0516
C=C(C(=O)CC[C@H](OC(=O)c1ccccc1-c1ccccc1C(=O)O)c1ccc(CO)o1)C(C)C | 0.36
COC(=O)c1ccc(C#CC(NP(=O)(c2ccccc2)c2ccccc2)c2ccccc2)cc1 (centres undefined) | 1.16
CCOC(=O)C1=CC[C@@H](c2ccc(-c3ccc(OCc4ccccc4)cc3)c(OC)c2)N(S(=O)(=O)c2ccc(C)cc2)[C@H]1c1ccccc1 | 1.86
CC(c1ccccc1)C(O)C1C=CC2C(=O)N(C)C(=O)C2N1N(c1ccccc1)c1ccccc1 (centres undefined) | 0.386
C=C[C@H](OC)[C@@H](OC(=O)Nc1ccc(SC)cc1)c1ccc(O)c(F)c1 | 8.06 (active)
C=C(CCCC)C(=O)CC[C@@H](OC(C)=O)c1ccccc1OCCO | 0.663

SMILES | z-score
CC(=O)NCCCC[C@@H]1NC(=O)[C@H]2C[C@@H](C(=O)NCCCCCCN(C)C)[C@@H](c3cccc(OCCO)c3)N2C1=O | 0.461
CCCC=C(CCC)[C@@H](NS(=O)(=O)c1cccc(C(F)(F)F)c1)c1ccc(C(=O)OC)cc1 | -0.868
O=C(NCc1ccccc1)[C@@]1(Cc2ccccc2)COC(c2ccc(OCCCO)cc2)=N1 | 21.2 (active)
[N-]=[N+]=NCc1ccccc1[C@H]1OC(c2ccc(OCCCO)cc2)=N[C@@]1(Cc1ccccc1N=[N+]=[N-])C(=O)NCc1ccccc1 | 20.5 (active)
NC(=O)NCC#Cc1ccc2c(c1)[C@]1(C(=O)N2)[C@H](C(=O)N2CCCCCCC2)[C@H]2C(=O)O[C@H](c3ccccc3)[C@H](c3ccccc3)N2[C@@H]1c1ccccc1OCCO | 0.483
C#CCNC(/C=C/c1ccccc1)CO (centres undefined) | 0.36
O=C1C2C=CC(C(O)C(c3ccccc3)c3ccccc3)N(Nc3ccc([N+](=O)[O-])cc3)C2C(=O)N1c1ccccc1 (centres undefined) | 1.73
C=C(CCCC)/C(=C/C[C@@H](OC(=O)c1ccncc1)c1ccc(CO)o1)c1cnc2ccccc2c1 | 0.843
CCc1cccc(NC(=O)O[C@H]2[C@H](OC(=O)Nc3ccccc3)[C@@H](OC(=O)Nc3ccccc3)[C@@H](OC)O[C@@H]2CO)c1 | 1.13
C=CC[C@]1(C(=O)N2CCCCC2)N=C(c2ccc(OCCCO)cc2)O[C@H]1c1ccccc1N=[N+]=[N-] | 31.6 (active)
C#C[C@H](O[Si](C#Cc1ccccc1)(C(C)C)C(C)C)c1ccccc1 | 0.924
CCOC(=O)C1=CC[C@@H](c2ccccc2)N(S(=O)(=O)c2ccc(C)cc2)[C@H]1C | 1.03
O=C(N1CCCCC1)[C@@]1(CCS(=O)(=O)c2ccccc2)N=C(c2ccc(OCCCO)cc2)O[C@H]1c1ccccc1 | 24.2 (active)
CC(C)(C)OC(=O)CC[C@]1(C(=O)N2CCCCC2)N=C(c2ccc(OCCCO)cc2)O[C@H]1c1ccccc1 | 6.24
N#Cc1ccc(NN2C(C(O)CCc3ccccc3)C=CC3C(=O)N(c4ccccc4)C(=O)C32)cc1 (centres undefined) | 1.44
Cc1ccc(S[C@]2(C(=O)NC3CC3)CC(=O)N(Cc3cc(C(F)(F)F)cc(C(F)(F)F)c3)[C@@H]2c2ccc(CO)cc2)cc1 | -0.861
Cc1ccc(S(=O)(=O)N2[C@@H](c3ccccc3)C(C(=O)O)=CC[C@H]2c2ccccc2)cc1 | 0.798
